# Screens: PubChem, National Center for Advancing Translational Sciences (NCATS)
# GCN5L2 inh = qHTS Assay for Inhibitors of GCN5L2 | GCN5L2 HAT assay, ThioGlo1 CoA-SH fluorescence | 390,000 compounds, 0.21% hits | Histone acetyltransferase KAT2A (Homo sapiens), Q92830 | AID 504327, 2011 | Potency, µM (titrated, usually from 58.9 µM), actives largely listed as inhibitors
#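 qHTS, 1536-well. 20nM enzyme, pH 7.5 HEPES/EDTA/Tween-20 buffer; 15 min compound preinc., RT. Start: 75uM H3(1-25), 70uM AcCoA, 50uM ThioGlo1. Read Ex340/Em540 at t=0 (autofluorescence flag) and t=20 min.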
# PLK1 PBD inh = qHTS for Inhibitors of PLK1-PDB (polo-like kinase 1 - polo-box domain): Primary Screen. Serine/threonine-protein kinase PLK1 (Homo sapiens), P53350. Plk1 PBD binding of FITC phosphopeptide, fluorescence polarization. Potency, µM, most hits filed as inhibitors. 360,000 compounds, 2.8% hits. AID 720504, 2013; also: series mostly up to about 57 µM; nearly all actives have a fitted effect of over 65% in size
# Target sequence (P53350 whole entry, looked up, the tested form may be a part): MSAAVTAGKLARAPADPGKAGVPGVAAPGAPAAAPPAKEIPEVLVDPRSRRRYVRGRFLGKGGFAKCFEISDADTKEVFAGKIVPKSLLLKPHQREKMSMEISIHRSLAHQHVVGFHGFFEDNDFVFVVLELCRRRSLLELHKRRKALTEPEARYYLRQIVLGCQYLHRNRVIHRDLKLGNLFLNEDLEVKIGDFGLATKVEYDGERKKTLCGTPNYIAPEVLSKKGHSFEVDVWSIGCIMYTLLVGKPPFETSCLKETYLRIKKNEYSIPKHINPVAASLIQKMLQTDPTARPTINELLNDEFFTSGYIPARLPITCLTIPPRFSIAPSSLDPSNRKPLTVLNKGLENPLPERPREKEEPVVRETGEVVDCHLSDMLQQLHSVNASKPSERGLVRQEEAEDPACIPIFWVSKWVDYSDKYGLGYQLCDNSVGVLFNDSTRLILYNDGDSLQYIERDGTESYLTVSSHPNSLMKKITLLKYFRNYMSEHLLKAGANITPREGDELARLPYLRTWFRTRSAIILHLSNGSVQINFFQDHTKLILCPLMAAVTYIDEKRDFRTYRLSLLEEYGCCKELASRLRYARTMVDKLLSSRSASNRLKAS
# VDR inhibitor = Inhibitors of the vitamin D receptor (VDR): qHTS. 400,000 compounds, 0.93% hits. Vitamin D3 receptor (Homo sapiens), P11473. VDR-SRC2-3 peptide fluorescence polarization, 2 h. Potency, µM, most hits filed as inhibitors
#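 Compounds are added to VDR with labelled SRC2-3 coactivator peptide and held 2 h at room temperature. Inhibition of the VDR–peptide interaction is then read as a change in fluorescence polarization.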
# ALOX12 inh = Primary qHTS assay for inhibitors of human arachidonate 12S-lipoxygenase (ALOX12): Round 2 | Polyunsaturated fatty acid lipoxygenase ALOX12 (Homo sapiens), P18054 | purified 12hLO, xylenol orange hydroperoxide absorbance | Potency, µM (highest dose often 108 µM), usual class: inhibitors | 580,000 compounds, 1.1% hits | AID 1671190, 2021
#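 Purified human 12hLO (150 nM final) in 25 mM Hepes, 0.01% Triton X-100, pH 7.0 was preincubated 15 min at room temperature with compound. Then 40 uM arachidonic acid was added, 30 min. Hydroperoxide was read by Fe-XO absorbance ratio 573/405 nm.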
# Hits are given with their value; i = inactive; ? = inconclusive; nt = no result shown; [ ] = another dose, or the depositor's remark. Most compounds without a hit are left out; they make up all but 3% or so of the library. Calls follow the shape of the dose curve; as a rule, active = well fitted curve in the direction sought with a large enough effect; inconclusive = small, poorly fitted or top-dose-only effect, or another doubt; inactive = no such curve, though single readings can be large; an effect the other way counts as inactive or inconclusive.
SMILES,GCN5L2 inh,PLK1 PBD inh,VDR inhibitor,ALOX12 inh
Brc1cccc(OCCSc2ncccn2)c1,i,13µM,i,i
Cc1nc(C)c(C(=O)Nc2ncc([N+](=O)[O-])s2)o1,?,27µM,?,?
N#Cc1nc(-c2cccs2)oc1NCCCN1CCOCC1,35.5µM,i,i,i
O=C(NCc1ccco1)c1ccc(Cl)s1,i,i,i,i
CCCCCCCCCCCCCCCCOC[C@H](COP(=O)([O-])OCC[N+](C)(C)C)OC(=O)CCCCCCCC(=O)O,16µM,nt,?,nt
Cc1ccc(C)n1-c1nc(=S)[nH][nH]1,18µM,24µM,32µM,4.5µM
COc1ccc(CC(=O)Oc2ccc(Br)cc2Cl)cc1,nt,nt,nt,i
COC1=CC(=O)C(O)=C(CCCCCCC/C=C/CCCCCCCC2=C(O)C(=O)C=C(OC)C2=O)C1=O,nt,19µM,45µM,nt
CC(C)NC(=O)CN1CCN(C(=O)c2ccc3ccccc3n2)CC1,nt,nt,nt,i
CCN(CC)S(=O)(=O)c1cccc(-c2n[nH]c(=S)n2CC(C)C)c1,i,i,i,31.6µM
CS(=O)(=O)N1N=C(c2ccccc2)CC1c1ccco1 (stereo not given),nt,nt,nt,i
Cc1noc(-c2cn(C3CCN(C(=O)Cc4ccc(Br)cc4)CC3)nn2)n1,nt,nt,nt,i
CCCn1c(C)cnc1CC1CCN(S(=O)(=O)c2ccc3c(c2)CCC3)C1 (stereo not given),nt,nt,nt,i
O=c1cc(CSc2nnnn2-c2ccccc2)[nH]n1-c1ccccc1,nt,nt,nt,i
CCOC(=O)C1=C(C)OC(n2cccc2)=C(C#N)C1c1ccc(OC)cc1 (stereo not given),nt,nt,nt,i
COC(=O)c1ccc(C2C(C#N)=C(N)OC3=C2C(=O)CC(C)(C)C3)cc1 (stereo not given),nt,nt,nt,i
CSc1ccc(OC2CCCCC2NS(=O)(=O)c2ccccc2)cc1 (stereo not given),i,23.8µM,i,i
CS(=O)(=O)C1=NSC2=NC(=O)/C(=C\c3ccc(OS(=O)(=O)c4ccccc4)cc3)C(=N)N21,?,30µM,35µM,?
CCCC1NC(C(=O)O)Cc2c1[nH]c1ccccc21 (stereo not given),i,19µM,?,i
CCOC(=O)Nc1ccc(NS(=O)(=O)c2cc(F)ccc2F)cc1,nt,nt,nt,i
O=C(N/N=C/c1cc(Br)cc(Cl)c1O)c1ccc2c(c1)OCO2,nt,i,i,22µM
CC(C)c1ccc(Nc2c([N+](=O)[O-])c(=O)n(C)c3ccccc23)cc1,i,i,i,i
Cc1ccc(S(=O)(=O)/N=S(/c2ccccc2)C(C)C)cc1 (stereo not given),i,11µM,i,?
CCN1CCC(NC(=O)C2CC(C)=C(C)CC2C(=O)O)CC1 (stereo not given),nt,nt,nt,i
Cc1cccc(Oc2nc3ccccn3c(=O)c2/C=C(\C#N)C(=O)NC2CCS(=O)(=O)C2)c1C (stereo not given),i,i,?,?
SMILES,GCN5L2 inh,PLK1 PBD inh,VDR inhibitor,ALOX12 inh
CN(C)S(=O)(=O)c1cccc(-c2nn(-c3ccccc3)cc2/C=C(\C#N)c2nc3ccccc3[nH]2)c1,i,i,i,i
CC(=O)Nc1ccc(S(=O)(=O)NCC(CCC(=O)O)C(F)(F)F)cc1 (stereo not given),i,13.4µM,?,i
COc1cccc(C2C(C(C)=O)=C(O)C(=O)N2CCc2c[nH]c3ccccc23)c1 (stereo not given),i,i,i,5µM
CC(C)CS(=O)(=O)C1=NSC2=NC(=O)/C(=C\c3ccc(OC(=O)c4ccco4)cc3)C(=N)N21,i,24µM,?,?
O=C1NC(c2cccs2)Nc2ccccc21 (stereo not given),i,2.67µM,i,i
CC(CC(=O)Nc1cnc2ccccc2c1)c1ccccc1 (stereo not given),nt,nt,nt,i
CC1=C/C(=N\N=C2\NC(=O)C(CC(=O)Nc3ccccc3)S2)CC(C)(C)C1 (stereo not given),i,24µM,i,i
Cc1ccc(OCC(=O)N/N=C/c2ccco2)cc1,i,i,i,i
CC(=O)OCC1=C(C(=O)O)N2C(=O)C(NC(=O)CCn3nc(C(F)(F)F)c(Br)c3C3CC3)C2SC1 (stereo not given),i,?,39.8µM,35.5µM
CC(C)(C)OC(=O)N1CCCC1C(=O)NCc1ccccc1Cl (stereo not given),nt,nt,nt,i
O=C(Nc1ccc2oc(C3CC3)nc2c1)c1ccc(=O)[nH]c1,nt,nt,nt,i
O=C(c1ccccc1-c1ncc(-c2ccccc2F)o1)N1CCCC1,nt,nt,nt,i
O=C(CSc1ccccn1)Nc1ccc(Cl)cn1,i,24µM,i,i
CC(C)CC(=O)N1CCCC(c2noc(COc3ccccc3)n2)C1 (stereo not given),nt,nt,nt,i
c1coc(-c2nnc3sc(Cc4cccs4)nn23)c1,i,27µM,i,?
CN(C(=S)NC(=O)C1CCCC1)c1ccccc1,nt,30µM,nt,20µM
Brc1cccc(Oc2ccc3nnnn3n2)c1,nt,nt,nt,i
COc1cccc(/C=C2/C(=O)NN(c3ccc(Br)cc3)C2=O)c1O,i,7.52µM,?,i
O=C(O)c1ccccc1NS(=O)(=O)c1ccc(N/N=C/c2c(-c3ccccc3)[nH]c3ccccc23)c([N+](=O)[O-])c1,nt,nt,nt,13µM
Cc1ccc(-c2n[nH]c(=O)c3ccccc23)cc1S(=O)(=O)N1CCCCC1,nt,nt,nt,i
CC1(C)CC(=O)C2=C(C1)N(c1cccc(C(F)(F)F)c1)C(=O)CC2c1cccs1 (stereo not given),nt,nt,nt,i
CCOC(=O)C1=C(C)N=c2s/c(=C/c3cccc([N+](=O)[O-])c3O)c(=O)n2C1c1ccccc1 (stereo not given),i,19µM,?,?
Cn1cccc1C(=O)N1CCC2(CC1)C(=O)NCN2Cc1ccc(Cl)cc1,nt,nt,nt,i
Cc1ccc(C(=O)ON=C2CCN(S(=O)(=O)c3ccccc3)CC2)cc1,i,27µM,?,i
O=Cc1ccc2noc(-c3ccc(F)cc3)c2c1,i,23.8µM,i,i
SMILES,GCN5L2 inh,PLK1 PBD inh,VDR inhibitor,ALOX12 inh
Cc1cccc(NC(=O)CCN2C(=O)C3C4C=CC(C4)C3C2=O)n1 (stereo not given),i,12µM,i,i
Cc1c(O)nc(SC2CC(=O)N(c3cc(Cl)cc(Cl)c3)C2=O)[nH]c1=O (stereo not given),nt,i,i,5.6µM
O=C1CNC(=O)/C1=C\c1ccc(O)cc1,i,i,i,i
O=C(c1ccc(-c2ccccc2)cc1)N(Cc1cccs1)C1CC1,nt,nt,nt,i
CCc1ccc(NC(=O)CN(CC(=O)Nc2ccc(CC)cc2)CC(C)O)cc1 (stereo not given),i,27µM,i,i
CCOc1ccc(N2C(=O)C(Cl)=C(Nc3ccccc3O)C2=O)cc1,i,8.4µM,i,?
Oc1ccc(Br)cc1CNc1cccc2cccnc12,i,i,i,i
COc1cc(-c2c(NC(=O)c3cccs3)oc3ccc(Cl)cc3c2=O)cc(OC)c1OC,nt,nt,nt,i
C=CCCCCCCCCCCCc1ccco1,?,nt,25.1µM,nt
Cc1ccccc1-c1nnc(SCC(=O)NC2CCCCC2)o1,i,i,i,i
CCOC(=O)c1c(-c2ccccc2)csc1NC(=O)C1CCCO1 (stereo not given),i,23.8µM,i,?
Nc1nc2ccc(Br)cc2o1,nt,i,i,i
O=C(Nc1ccc(Cl)c(Cl)c1)C1CCCN(c2ncnc3nc[nH]c23)C1 (stereo not given),nt,nt,nt,i
COc1ccc(/C=C/C(=O)c2ccc(OC)cc2OC)cc1,i,i,?,i
O=C(/C=C/c1ccccc1Br)c1ccc(O)cc1,nt,nt,nt,i
O=C(O)c1ccc(-c2ccccc2)[nH]1,i,i,i,i
